An excerpt weighted towards active compounds, which were near 6.3% of everything screened.
tim10-1 inh: tim10-1 yeast growth inhibition; S. cerevisiae tim10-1 ts strain growth, BacTiter-Glo, 24 h; inhibition, % at 20 µM; 2.2% of 330,000 active; AID 463190;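 active = inhibition of at least 40%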;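 also: mutant grown at 25 °C; 0% = DMSO wells with yeast and 100% = wells holding no yeast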
MPTP inh: inhibitors of mitochondrial permeability transition pore. isolated mouse mitochondria, Ca2+ swelling absorbance, 30 min. inhibition, % at 10 µM. 1.4% of 360,000 active. AID 602449;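 active = inhibition of 50% or more, scaled per plate between neutral and stimulator controls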;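 also: 0% = DMSO wells given calcium and 100% = 1 mM EGTA wells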
Mdm2 MdmX PPI: human Mdm2/MdmX binding inhibition. inhibition, % at 8 µM. 3% of 330,000 active. SaOS-2 split-luciferase Mdm2/MdmX complementation, luminescence;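 active = inhibition of at least 50% at 8 µM in the primary screen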
Target sequence (O15151 whole entry, looked up): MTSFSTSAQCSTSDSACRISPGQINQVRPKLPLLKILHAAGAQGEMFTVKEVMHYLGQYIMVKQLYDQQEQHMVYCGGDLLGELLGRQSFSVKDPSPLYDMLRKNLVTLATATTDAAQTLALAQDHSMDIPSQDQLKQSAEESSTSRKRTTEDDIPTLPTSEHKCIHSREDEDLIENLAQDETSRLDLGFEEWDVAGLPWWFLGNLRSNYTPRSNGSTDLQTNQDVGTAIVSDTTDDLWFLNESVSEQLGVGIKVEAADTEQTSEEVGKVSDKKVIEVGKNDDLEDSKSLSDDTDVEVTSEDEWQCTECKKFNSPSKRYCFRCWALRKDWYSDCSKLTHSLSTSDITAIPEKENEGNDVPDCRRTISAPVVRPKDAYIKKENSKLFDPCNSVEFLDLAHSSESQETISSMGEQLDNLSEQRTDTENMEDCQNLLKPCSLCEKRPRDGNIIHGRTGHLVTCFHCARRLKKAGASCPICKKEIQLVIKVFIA
Target sequence (Q00987 whole entry, looked up): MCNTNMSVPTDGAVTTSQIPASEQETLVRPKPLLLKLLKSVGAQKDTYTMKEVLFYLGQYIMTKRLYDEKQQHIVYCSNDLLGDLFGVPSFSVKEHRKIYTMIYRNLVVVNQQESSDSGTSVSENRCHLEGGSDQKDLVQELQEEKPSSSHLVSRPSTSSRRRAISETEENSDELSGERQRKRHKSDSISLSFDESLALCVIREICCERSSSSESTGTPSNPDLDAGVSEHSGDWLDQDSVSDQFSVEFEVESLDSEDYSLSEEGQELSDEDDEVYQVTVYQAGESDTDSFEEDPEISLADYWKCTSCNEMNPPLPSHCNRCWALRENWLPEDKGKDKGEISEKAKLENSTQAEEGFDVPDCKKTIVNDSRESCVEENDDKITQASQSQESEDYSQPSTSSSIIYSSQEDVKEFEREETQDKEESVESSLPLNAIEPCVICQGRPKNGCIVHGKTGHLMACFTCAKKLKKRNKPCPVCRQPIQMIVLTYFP
tim23-1 inh: inhibits growth of tim23-1 mutant yeast; AID 463212; S. cerevisiae tim23-1 growth, BacTiter-Glo luminescence, 24 h; inhibition, % at 20 µM; 1.3% of 330,000 active;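 active = growth inhibition of the mutant yeast at or above 50%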;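 also: temperature-sensitive mutant grown at 25 °C; plate controls were DMSO-treated mutant yeast for no effect and medium wells lacking yeast for full effect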
TIM10 inh: inhibits growth of TIM10 yeast strain; S. cerevisiae TIM10 strain growth, BacTiter-Glo luminescence, 24 h; inhibition, % at 10 µM; 1.4% of 330,000 active;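 active = inhibition of 40% or more at the single tested concentration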;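 also: wild-type TIM10 isogenic control strain grown at permissive 25 °C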
tim23-1 confirm: confirmation of tim23-1 mutant yeast growth inhibitors | shares compounds with tim23-1 inh | S. cerevisiae tim23-1 growth, BacTiter-Glo luminescence, 24 h | inhibition, % at 20 µM | 83% of 4,400 active;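 active = inhibition above about 39% in either of two replicate wells at 20 µM, limit read from the data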;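 also: temperature-sensitive tim23-1 mutant grown at 25 °C; 0% = DMSO wells with yeast and 100% = medium wells without yeast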
* hit, by the source's call; x = not tested or not shown.

SMILES | tim10-1 inh | MPTP inh | Mdm2 MdmX PPI | tim23-1 inh | TIM10 inh | tim23-1 confirm
COc1ccc(-c2cc(-c3ccc(OC)cc3)c(C#N)c(SC)n2)cc1 | 12.7 | 9.2 | 31.6 | 6.4 | 6.7 | x
CCc1nc2ccc(C(=O)Nc3ccc(Cl)c(Cl)c3)cn2c1N(C)Cc1ccc(OC)cc1 | x | 6.9 | x | x | x | x
COc1ccccc1/C=C/C(=O)NC(=S)NC(C)C | -3.4 | 0.6 | 28.0 | 59.0* | 10.6 | 41.1*
COc1ccc(S(=O)(=O)N2CCOC23CCN(S(=O)(=O)c2cc(F)ccc2F)CC3)cc1 | 34.7 | -1.6 | 27.4 | 53.3* | -5.0 | 38.2
Cc1ccc(C(=O)Nc2nc(C(C)(C)C)cs2)s1 | 8.7 | 1.0 | -105.4 | 52.1* | -4.3 | 42.5*
CCNC(=S)Nc1cccc(S(=O)(=O)Nc2ccccc2OC)c1 | 5.8 | 5.8 | 9.2 | 24.6 | 10.6 | x
CC(Nc1cc(=O)n(C)c(=O)n1C)c1ccccc1 (centres undefined) | 2.8 | -1.7 | 3.6 | 51.6* | 9.3 | 1.9
COC(=O)CC1COc2ccccc2N1S(=O)(=O)c1ccc(Br)cc1 (centres undefined) | 17.9 | 3.4 | -10.8 | 53.5* | 18.8 | 35.5
COc1cc2c(cc1OC)C1CCc3cc4c(cc3C1N=C2)OCO4 (centres undefined) | x | 0.6 | x | x | x | x
COC(=O)c1c(C)oc2ccc(N(C(=O)c3ccncc3)S(=O)(=O)c3ccccc3)cc12 | 28.4 | 10.5 | 35.0 | 44.5 | 19.5 | x
CC1CC1C(=O)Nc1nc2ccc(Cl)cc2s1 (centres undefined) | 39.6 | 7.6 | -76.6 | 55.7* | 34.0 | 53.2*
O=C(COc1c(Br)cc(Br)c2cccnc12)N1CCc2ccccc2C1 | 36.5 | -0.6 | 13.0 | 50.5* | 12.2 | 50.7*
O=C(C[C@H]1C(=O)N(CCc2ccccc2)C[C@@H]1c1ccccc1)Nc1ccccc1 | x | -1.2 | x | x | x | x
NC(=S)N/N=C/c1ccc(-c2ccc(Cl)c(Cl)c2)o1 | 39.2 | 2.0 | -13.6 | 58.3* | 26.6 | 59.9*
NNC(=O)c1c(O)c2cccc3c2n(c1=O)CCC3 | 28.4 | 0.0 | 15.7 | 53.3* | 23.8 | 37.9
COc1ccc(S(=O)(=O)NC(=O)C2(C)CCN2C(=O)Cc2cccc3ccccc23)cc1 (centres undefined) | x | 0.6 | x | x | x | x
Cc1cc(C(F)(F)F)n2nc(C(=O)O)c(Cl)c2n1 | -15.6 | -0.9 | -1.8 | -0.1 | 2.0 | x
CC(N)c1csc(Nc2cc(Oc3ccccc3)ncn2)n1 (centres undefined) | x | 0.6 | x | x | x | x
CCc1nc2ccc(C(=O)NCCCN3CCCC3=O)cn2c1N(C)C(=O)Nc1ccccc1OC | x | -2.0 | x | x | x | x
COc1ccc(N2CCOCC2)c(NC(=O)c2ccc(Br)o2)c1 | 30.3 | -0.8 | 43.2 | 52.1* | -6.1 | 38.6*
Cc1c(Cl)cccc1Nc1nc(NCCO)c2ccccc2n1 | 0.9 | 5.0 | 30.3 | 16.4 | 20.0 | x
CC(C)C[C@H]1CN(CCCC[C@H]2CNC(=O)C(=O)N2CCc2ccccc2)C(=O)C(=O)N1CCc1ccccc1 | x | -1.6 | x | x | x | x
Cc1oc(-c2cc(F)ccc2F)nc1CN1CCN(c2ncnc3ccccc23)CC1 | -0.6 | 0.6 | 24.5 | 28.8 | 6.2 | x
COc1ccc([C@H]2CN(Cc3ccccc3)C(=O)[C@@H]2CC(=O)Nc2ccccc2)cc1 | x | -0.5 | x | x | x | x
Cc1ccc([C@@H]2CC(=O)[C@@H]3CN(S(=O)(=O)c4ccc(C)cc4)[C@H](c4ccc(Cl)cc4)C[C@@H]3N2S(=O)(=O)c2ccc(Cl)cc2)cc1 | x | 1.0 | x | x | x | x
SMILES | tim10-1 inh | MPTP inh | Mdm2 MdmX PPI | tim23-1 inh | TIM10 inh | tim23-1 confirm
CNc1cnc(-c2ccc(F)c(F)c2F)cn1 | x | 0.6 | x | x | x | x
O=S(=O)(c1ccc(Br)s1)N1CCN(c2ccccn2)CC1 | 37.6 | 0.0 | 2.4 | 56.6* | 30.0 | 36.4
CCOc1ccc(Nc2ccc([N+](=O)[O-])c3nonc23)cc1 | 38.8 | 24.9 | -25.8 | 66.7* | 35.3 | 61.2*
NC(=S)Nc1cccc(F)c1 | 2.5 | 0.4 | -17.9 | 11.9 | 5.2 | x
O=C(c1ccc2c(=O)n3c(nc2c1)CCCCC3)N1CCN(c2ccccc2)CC1 | -4.8 | -1.2 | 20.3 | 9.6 | -16.0 | x
CC(C)C(N)c1csc(NC(=O)Nc2cccc(Cl)c2)n1 (centres undefined) | x | 2.5 | x | x | x | x
O=C(Nc1ccccc1Cl)c1cccc(NC(=O)c2cccs2)c1 | 16.6 | -0.1 | 36.7 | 59.3* | 13.9 | 62.7*
CCCCc1cc(O)c(CCCC)c(O)c1 | 34.9 | 2.0 | 20.5 | 53.3* | -3.3 | 41.5*
COc1nc(Nc2ccc(O)cc2)nc(OC(C(F)(F)F)C(F)(F)F)n1 | 10.7 | 1.4 | 5.0 | 14.6 | 17.3 | x
CC(C)CNC(=O)C1(C)CCCN1C(=O)Cc1cccc2ccccc12 (centres undefined) | x | -0.5 | x | x | x | x
CC(=O)Nc1ccc(Nc2cc(N3CCOCC3)c3nonc3c2[N+](=O)[O-])cc1 | -8.0 | -0.5 | 29.7 | 11.6 | -8.8 | x
CC(C)CN(C(=O)c1ccc2c(c1)OCCO2)c1c(N)n(Cc2ccccc2)c(=O)[nH]c1=O | 27.6 | -1.1 | -4.6 | 51.8* | 17.1 | 55.2*
C=C1[C@H](C)CN[C@H]1CCO | x | -0.5 | x | x | x | x
CCCCn1nnnc1C(c1ccccc1)N1CCN(c2cccc(C)c2C)CC1 (centres undefined) | x | 2.8 | x | x | x | x
CCOc1ccccc1NC(=S)NC(=O)c1ccco1 | 37.8 | -0.1 | 5.9 | 54.1* | 26.5 | 35.2
Nc1ccc(N=Nc2ccccc2)c2cccnc12 | 36.4 | 3.8 | -45.6 | 58.6* | 20.7 | 50.5*
O=C(Nc1cn(-c2ccccc2)nc1-c1cccs1)c1ccco1 | 33.7 | -1.0 | -8.0 | 58.2* | 5.2 | 47.0*
COc1cccc(C(O)c2ncc(-c3ccccc3Cl)[nH]2)c1 (centres undefined) | x | -0.2 | x | x | x | x
COc1ccc(-c2ccc3c(c2)S(=O)(=O)c2cccc(C(=O)NCc4cc(C)oc4C(F)(F)F)c2C3=O)cc1OC | 4.0 | 0.1 | 36.2 | 7.9 | -3.0 | x
C[C@H]1CN(S(=O)(=O)c2ccc3c(c2)OCCO3)CCN1S(=O)(=O)c1c(F)cccc1F | 21.0 | 0.4 | -11.9 | 50.9* | 21.5 | 30.6
NS(=O)(=O)c1ccc(N2N=C(c3ccccc3)CC2c2cccc(Br)c2)cc1 (centres undefined) | 34.9 | -0.5 | 27.8 | 52.2* | 13.1 | 33.2
O=C(Nc1ccc2nc(-c3ccc(Br)o3)[nH]c2c1)c1cccs1 | 18.3 | 0.1 | 16.3 | 72.8* | 37.5 | 71.5*
Cc1cccc(N2CCc3c2nc2ccc(Br)cc2c3N)c1 | 31.8 | 12.3 | 9.1 | 75.7* | 27.7 | 62.5*
CNc1nc(N)c(C(=O)C23CC4CC(CC(C4)C2)C3)s1 | 37.9 | -0.8 | -6.7 | 51.1* | 23.5 | 49.8*
CCN1C(=O)c2cccc3c(S(=O)(=O)N(C(=O)c4ccncc4)c4ccc(OC)cc4)ccc1c23 | 24.4 | -0.5 | 5.4 | 51.9* | 8.7 | 30.2
CCn1cc(Br)c(C(=O)Nc2cccc(Cl)c2)n1 | 28.8 | 0.0 | 1.6 | 58.9* | 28.6 | 51.9*
O=C(CCNC(=O)N1CC(=O)Nc2ccccc21)NCc1cccc(C(F)(F)F)c1 | x | 0.7 | x | x | x | x
Cc1ccc(S(=O)(=O)NC(CC(C)C)C(=O)N2CCC(C)CC2)cc1 (centres undefined) | 26.8 | 1.5 | 32.2 | 53.7* | 25.8 | 39.1*

Screening results: PubChem BioAssay, Sanford-Burnham Center for Chemical Genomics
